Bioassay records: PubChem BioAssay, National Center for Advancing Translational Sciences (NCATS)
FEN1 inhibitor: inhibitors of human flap endonuclease 1; P39748; Recombinant FEN1 flap cleavage, fluorescence, 15 min; Potency, µM (highest dose often 114 µM), for the others: top-dose activity change, negative = inhibition, most hits filed as inhibitors; 390,000 compounds, 0.35% hits; note: potency is the fitted concentration of half-maximal effect; % is set by controls: 0 for no effect and ±100 for the full control effect; nearly all actives have a fitted effect of over 65% in size
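Nuclease activity of 10 nM FEN1 was measured after 15 min of room-temperature exposure to titrated compounds, by adding 50 nM flap substrate and reading plates at 0 and 15 min.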
WRN helicase inh: WRN helicase (human) inhibition; Q14191; WRN helicase unwinding, fluorescent forked duplex, kinetic; Potency, µM (series often up to 114 µM), for the others: top-dose activity change, negative = inhibition, actives largely listed as inhibitors; 360,000 compounds, 0.46% hits; note: potency is the fitted concentration of half-maximal effect; % is set by controls: 0 for no effect and ±100 for the full control effect; nearly all actives have a fitted effect of over 55% in size
Target sequence (Q14191 whole entry, looked up): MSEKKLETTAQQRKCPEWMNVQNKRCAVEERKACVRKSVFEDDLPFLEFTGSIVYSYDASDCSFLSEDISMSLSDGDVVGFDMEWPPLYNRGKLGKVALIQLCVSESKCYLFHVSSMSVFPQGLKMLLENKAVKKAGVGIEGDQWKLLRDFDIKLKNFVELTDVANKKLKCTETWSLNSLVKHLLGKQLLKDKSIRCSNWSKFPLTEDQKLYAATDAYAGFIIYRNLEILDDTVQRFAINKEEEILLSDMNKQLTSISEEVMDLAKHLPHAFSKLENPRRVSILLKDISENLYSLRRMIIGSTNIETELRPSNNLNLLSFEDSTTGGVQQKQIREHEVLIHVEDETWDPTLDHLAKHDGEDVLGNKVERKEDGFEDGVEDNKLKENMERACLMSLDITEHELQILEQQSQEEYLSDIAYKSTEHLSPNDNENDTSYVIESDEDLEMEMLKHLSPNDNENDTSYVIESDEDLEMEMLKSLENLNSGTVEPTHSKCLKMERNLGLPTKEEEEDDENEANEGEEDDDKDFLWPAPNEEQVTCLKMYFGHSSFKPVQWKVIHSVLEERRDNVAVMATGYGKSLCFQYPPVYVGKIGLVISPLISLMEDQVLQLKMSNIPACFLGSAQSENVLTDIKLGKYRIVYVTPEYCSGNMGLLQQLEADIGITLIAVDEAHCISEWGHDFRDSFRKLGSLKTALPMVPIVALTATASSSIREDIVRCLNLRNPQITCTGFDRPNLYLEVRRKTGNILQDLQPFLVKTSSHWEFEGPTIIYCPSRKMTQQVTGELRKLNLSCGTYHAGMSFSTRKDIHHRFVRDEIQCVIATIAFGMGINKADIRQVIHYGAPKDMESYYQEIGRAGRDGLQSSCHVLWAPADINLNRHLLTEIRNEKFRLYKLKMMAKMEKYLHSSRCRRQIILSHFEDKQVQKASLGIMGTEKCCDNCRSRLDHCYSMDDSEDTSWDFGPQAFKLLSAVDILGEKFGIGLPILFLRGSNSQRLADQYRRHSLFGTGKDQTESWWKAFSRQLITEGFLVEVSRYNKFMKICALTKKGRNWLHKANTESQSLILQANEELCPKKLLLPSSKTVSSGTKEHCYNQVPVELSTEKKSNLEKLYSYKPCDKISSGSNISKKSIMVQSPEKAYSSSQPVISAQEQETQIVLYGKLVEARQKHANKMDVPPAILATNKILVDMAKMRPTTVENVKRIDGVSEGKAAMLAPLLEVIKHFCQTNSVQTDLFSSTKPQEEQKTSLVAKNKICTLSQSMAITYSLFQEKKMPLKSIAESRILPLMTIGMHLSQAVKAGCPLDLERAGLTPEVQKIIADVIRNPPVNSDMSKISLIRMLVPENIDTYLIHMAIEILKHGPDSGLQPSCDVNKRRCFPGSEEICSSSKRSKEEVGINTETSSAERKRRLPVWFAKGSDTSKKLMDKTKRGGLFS
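Kinetic fluorescence helicase assay: unwinding of a quenched forked DNA duplex (100 nM final) with 2 mM ATP final raises red fluorescence (525/598 nm). Compounds sat 15 min at room temperature with 20 nM WRN beforehand.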
Pol beta inh: blocks human DNA polymerase beta activity | 340,000 compounds, 1.3% hits | Pol beta primer extension/strand displacement, fluorescence kinetic | Potency, µM (highest dose often 114 µM), for the others: at the top dose activity change, negative = inhibition, hits mostly inhibitors; note: potency is the fitted concentration of half-maximal effect; % is set by controls: 0 for no effect and ±100 for the full control effect
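Pol beta (10 nM) and compounds were preincubated 15 min at room temperature, then 50 nM substrate (final) started primer extension/strand displacement. Reads were taken at 0 and 10 min; concentration-response data were fitted to a four-parameter Hill equation.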
Pol iota inh: DNA polymerase iota (human) inhibition; Q9UNA4; Pol iota fluorescent replication assay, 10 min; Potency, µM (doses to about 115 µM), for inactives: top-dose activity, negative = inhibition, most hits filed as inhibitors; 390,000 compounds, 1% hits; note: potency is the fitted concentration of half-maximal effect
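Pol iota at 10 nM preincubated 15 min with compounds at room temperature; reaction started with fluorescent substrate, 50 nM final. Fluorescence read kinetically at 0 and 10 min; buffer-only wells as negative control.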
Pol eta inh-1: DNA polymerase eta (human) inhibition | Q9Y253 | recombinant Pol eta, fluorescent DNA replication assay | Potency, µM (top dose mostly 114 µM), for inactives: top-dose activity change, negative = inhibition, usual class: inhibitors | 390,000 compounds, 1.2% hits; note: potency is the fitted concentration of half-maximal effect; % is set by controls: 0 for no effect and ±100 for the full control effect
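Pol eta (10 nM) was preincubated with compounds for 15 min at room temperature, after which fluorescent replication substrate (50 nM final) was added to start the reaction. Fluorescence was read kinetically at 0 and 10 min.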
POLK inh: DNA polymerase kappa (human) inhibition. purified Pol kappa, fluorescent DNA synthesis assay, 10 min. Potency, µM (series often up to 107 µM), without a hit: at the top dose activity, negative = inhibition, most hits filed as inhibitors. 400,000 compounds, 0.53% hits. AID 588579; note: potency is the fitted concentration of half-maximal effect; % is set by controls: 0 for no effect and ±100 for the full control effect
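Activity was followed as the change in fluorescence between reads at 0 and 10 min after starting the reaction with 50 nM substrate. Beforehand, 10 nM polymerase had been preincubated with compound for 15 min at room temperature.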
BAZ2B inh: confirmation of human BAZ2B bromodomain inhibitors; shares compounds with POLK inh; AlphaScreen BAZ2B / biotin-H3K14Ac peptide displacement; 25 compounds, 100% hits; AID 588809; Potency, µM, most hits filed as inhibitors; calls by dose curve
AlphaScreen ctr: counter-screen for BAZ2B inhibitors: AlphaScreen signal interference; shares compounds with POLK inh; AlphaScreen biotin-His6 peptide bead counterscreen, signal decrease; Potency, µM (top dose mostly 57.1 µM), for the others: top-dose activity change, negative = inhibition, actives largely listed as inhibitors; 25 tested, under 10 active; AID 588859;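 active = clear concentration-dependent signal drop in the bead assay lacking the target, so a primary-screen artifact; inconclusive = weak, partial or single-dose response; inactive = no response, so a real primary hit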
PGK validate: validation of Trypanosoma brucei phosphoglycerate kinase inhibitors | TbPGK coupled GAPDH assay, Kinase-Glo luminescence | Potency, µM (titrated, usually from 57.5 µM), for inactives: top-dose activity change, negative = inhibition, actives largely listed as inhibitors | 500 compounds, 79% hits | AID 686980 | shares compounds with POLK inh; note: potency is the fitted concentration of half-maximal effect; % is set by controls: 0 for no effect and ±100 for the full control effect; nearly all actives have a fitted effect of over 65% in size
Pol iota confirm: Confirm cherry-picked inhibitors of human polymerase iota. Potency, µM, actives largely listed as inhibitors. 1,500 compounds, 77% hits. Pol iota primer extension, TAMRA/BHQ fluorescence. shares compounds with POLK inh; note: potency is the fitted concentration of half-maximal effect
Pol eta inh-2: confirmation of human DNA polymerase eta inhibitors; AID 720502; Potency, µM, most hits filed as inhibitors; Pol eta primer extension, TAMRA/BHQ fluorescence, 10 min; shares compounds with Pol eta inh-1; 2,600 compounds, 64% hits; note: potency is the fitted concentration of half-maximal effect
The depositor's hits bear a star; ? = inconclusive; . = not tested or not shown; [ ] = remark or other dose. An excerpt weighted towards active compounds, which were near 2.4% of everything screened. Unless noted, calls come from the whole dose curve; as a rule, active = well fitted curve in the direction sought with a large enough effect; inconclusive = small, poorly fitted or top-dose-only effect, or another doubt; inactive = no such curve, though single readings can be large; an effect the other way counts as inactive or inconclusive.

SMILES	FEN1 inhibitor	WRN helicase inh	Pol beta inh	Pol iota inh	Pol eta inh-1	POLK inh	others
Cc1ccc(/C=C2\C(=O)NC(=S)N(c3cccc(F)c3)C2=O)o1	?	50µM*	-3%	?	7.1µM*	32µM*	Pol iota confirm=34*;Pol eta inh-2=17*
O=C1NC(=S)N(c2ccc(F)cc2)C(=O)/C1=C\c1ccoc1	7.9µM*	?	2.2µM*	?	1µM*	1µM*	PGK validate=0.23µM*
COc1ccc(NC(=O)CN(C)C(=O)c2cc3c(s2)CCC3)cc1	25µM*	40µM*	.	7.1µM*	3.2µM*	10µM*	BAZ2B inh=7.9*;AlphaScreen ctr=-27%
O=C(O)c1ccccc1Cc1ccccc1	.	.	.	.	.	15%[60.1 µM]
CCOc1ccc(/C=C2/C(=O)NC(=O)N(CCc3ccc(F)cc3)C2=O)cc1	-23%	-18%	-6%	-10%	-6%	-8%
COc1ccc(N2C(=O)/C(=C/c3ccc(OC)c(OC)c3)C(=O)NC2=S)cc1	1%	-27%	11%	?	3%	-2%
COc1ccc2nc(NC(=O)c3nc(S(=O)(=O)Cc4cccc(C)c4)ncc3Cl)sc2c1	18%	.	32µM*	?	79µM*	?	Pol iota confirm=75*;Pol eta inh-2=?
CN(C(=O)Cc1ccc(Cl)c(Cl)c1)C(CN1CCCC1)c1cccc(N=C=S)c1 (centres undefined)	.	.	.	.	.	5%[19.4 µM]
COCCN(Cc1cc2cc3c(cc2nc1Cl)OCO3)C(=O)c1ccc(C)cc1	-14%	-1%	9%	-8%	-12%	-3%	BAZ2B inh=11*;AlphaScreen ctr=?
CN1CC[C@@]2(C)c3cc(O)ccc3N(C)[C@@H]12	?	39%	.	10µM*	?	-4%	Pol iota confirm=60*;Pol eta inh-2=?
C=CCN1C(=O)NC(=O)/C(=C/c2ccoc2)C1=O	?	50µM*	28µM*	20µM*	10µM*	45µM*	Pol iota confirm=21*;Pol eta inh-2=17*
CC(C)CCNC(=O)CNC(=O)[C@@H](C)NC(=O)[C@@H](N)Cc1ccc(O)cc1	.	.	.	.	.	7%[60.1 µM]
Cc1ccc(CCNC(=O)c2cc3cc(S(=O)(=O)N4CCCCC4)ccc3n2C)cc1	?	.	12%	5%	-1%	-3%[60.1 µM]
CCCCn1c(=O)c(C=Nc2ccc(Cl)cc2)c(O)n(Cc2ccco2)c1=O	-3%	-6%	-2%	42%	-25%	-6%
O=C=NCCCCN=C=O	.	.	.	.	.	-1%[60.1 µM]
